Pf Dd2 inh: Plasmodium falciparum Dd2 growth inhibition. hit rate 4.3% among 120,000. Potency, µM (top dose mostly 28.9 µM), hits mostly inhibitors. P. falciparum Dd2 growth, SYBR Green, 72 h; active means well fitted inhibition curve with a large enough effect; further: nearly all actives have a fitted effect of over 65% in size
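Readout: SYBR Green fluorescence, 485 nm excitation, 535 nm emission, after ~16 h lysis at 37C. Before that, Dd2-infected red cells (2.5% hematocrit) grew 72 h with compound, 29 uM top final concentration.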
Large screens that a line does not name were inactive. The sample as a whole holds a higher share of hits than the screen did.

COc1ccc(N2CCN(C(=O)COc3ccc(-c4nnc5n4CCCC5)cc3)CC2)cc1	Pf Dd2 inh 0.708µM
O=C1NC2(Cc3ccccc31)CN(C(=O)c1ccc(Cl)cc1)C2	none
Cc1cc(C)n(Cc2cc(C(=O)N3C[C@H]4CC[C@H]3C4)n[nH]2)n1	none
COC[C@H]1C[C@@H](NC(=O)C(C)C)[C@H](O)[C@@H]1O	none
CN(C)c1ccc(CN2CCOC[C@H]2c2nc(C(C)(C)C)co2)cc1	none
Cc1cccc(N2CCN(C(=O)c3noc(-c4ccc[nH]c4=O)n3)CC2)c1	none
COc1ccc(OC)c(NC(=O)Cn2cc(C(=O)c3ccccc3)c3ccccc32)c1	none
COc1ccccc1NC(=O)C1c2ccccc2C(=O)N(Cc2ccccc2)C12CCCC2 (centres undefined)	Pf Dd2 inh 11µM
Cc1cccc(Cn2c(=O)n(CC3CCC(C(=O)NC(C)C)CC3)c(=O)c3sccc32)c1 (centres undefined)	none
C#CCOc1cccc(CN2CCN3C(=O)CN(C)C(=O)C3C2)c1 (centres undefined)	none
COc1ccc(NC(=O)N[C@@H]2C=C[C@@H](c3c(C)nn(-c4ccc(C(C)C)cc4)c3C)C2)cc1	Pf Dd2 inh 11.2µM
COc1ccccc1NC(=O)c1ccccc1NC(=O)c1ccccc1	none
Cc1cccc(N2CCN(c3nc4ccccc4c4nc(-c5ccccc5)nn34)CC2)c1C	none
Cc1ccc(N2CC(c3noc(-c4cc(F)ccc4Cl)n3)CC2=O)cc1 (centres undefined)	none
Cc1ncc(S(C)(=O)=O)c(NCCCNc2cccnc2)n1	none
O=C(NC1CCc2n[nH]c(=O)n2CC1)c1ccsc1 (centres undefined)	none
CC1(c2ccccc2)N(Cc2ccccc2F)C(=O)OC12CCN(C(=O)Cc1ccc(O)cc1)CC2 (centres undefined)	none
COc1ccc(CNC(=O)C(=O)NCC(c2ccco2)S(=O)(=O)c2ccc(C)cc2)cc1 (centres undefined)	none
Cc1ccc(NC(=O)Nc2nc3c(s2)CCCCCC3)cc1C	none
CCc1nn(-c2ccccc2)c(Oc2ccccc2F)c1CCC(=O)NCCOC	none
O=C(NC[C@H]1OC[C@@H](NCc2cnc[nH]2)[C@@H]1O)c1ccncc1	none
CC(C)CCN1C(=O)CC[C@H]2CN(C(=O)Cc3c[nH]c(=O)[nH]c3=O)CC[C@H]21	none
CN1CCN(Cc2c(O)ccc3cc(-c4ccccc4)c(=O)oc23)CC1	Pf Dd2 inh 10µM
Cc1ccc(C(=O)N2CCC(n3cc(-c4nc(-c5ccccc5)no4)nn3)CC2)c(C)c1	none
COc1ccc(C(=O)NCc2nnc3ccc(-c4ccc(Cl)cc4)nn23)cc1OC	none
COc1ccc2c(c1)CCc1sc(NC(=O)c3ccc(Br)cc3)nc1-2	none
O=C(c1ccc2c(c1)OCO2)N1CCCC2(CNc3ccccc3[S+](=O)([O-])N2)C1 (centres undefined)	none
C[C@@H]1CN(C(=O)CN(C)Cc2ccccc2F)C[C@]1(C)O	none
CCOC(=O)CCNC(=O)N1C[C@@H](Oc2cccnc2)C[C@H]1C(=O)N1CCCC1	none
Cc1noc(CC2CCN(C(=O)C(C)Oc3ccc4ccccc4c3)CC2)n1 (centres undefined)	none
O=C(c1ccc2c(c1)N(Cc1cccc(Cl)c1)C(=O)c1ccccc1S2(=O)=O)N1CCCC1	none
Cc1cc(Nc2ccc(F)cc2F)nc(-n2nc(C)cc2C)n1	none
CCS(=O)(=O)N(C1CC1)C1CCOC2(CCN(C(=O)Nc3cccc(C)c3)CC2)C1 (centres undefined)	none
Cc1ncccc1C(=O)NCC(=O)N1CCCCCNC(=O)CC1c1ccccc1 (centres undefined)	none
CCc1ccc(NC(=O)CC2C(=O)N(c3ccc(C)cc3)C(=O)N2CCc2ccncc2)cc1 (centres undefined)	Pf Dd2 inh 6.31µM
CC(C)Oc1cccc2c1c(NC(=O)c1cc(F)cc(C#N)c1)nn2C	none
Cc1ccc(C(=O)NC2CCN(c3cc(-c4cccs4)[nH]n3)CC2)cc1F	Pf Dd2 inh 11µM
O=C(Nc1cccc(C(F)(F)F)c1)c1cnn(-c2cccc(F)c2)c1C1CCNCC1	Pf Dd2 inh 11.2µM
COc1cccc([C@@H]2CN(C(=O)c3cnn(C)c3)C[C@H]2C(=O)O)c1OC	none
CC(C)c1noc(-c2cn(C3CCN(C(=O)c4ccc(F)c(F)c4)C3)nn2)n1 (centres undefined)	none
COc1ccccc1-c1ccc2ncc(Nc3cccc(N[S+](C)(=O)[O-])c3)n2n1	none
Cc1ccccc1S(=O)(=O)N1CCCC(CCC(=O)Nc2cccc(Cl)c2)C1 (centres undefined)	Pf Dd2 inh 12.6µM
Cc1cccn2c(=O)c3cc(C#N)c(=O)n(-c4nnc(SCc5ccc(Cl)cc5)s4)c3nc12	Pf Dd2 inh 8.91µM
O=C1c2[nH]nc(-c3ccccc3O)c2C(c2cccc(OCc3ccccc3)c2)N1CCO (centres undefined)	none
CCn1c(Cn2ccnc2C)nnc1C1CCN(C(=O)CCN)CC1	none
COc1cc(-c2nc3ncccn3c2Nc2ccc(C)cc2C)ccc1O	Pf Dd2 inh 13µM
CCC1CCCCN1S(=O)(=O)c1ccc(NC(=O)c2cc(=O)c3c(C)cc(C)cc3o2)cc1 (centres undefined)	none
Cc1noc([C@H]2CCN(Cc3ccsc3)C[C@H]2NC(=O)C2CC2)n1	none
COc1ccc(OC)c(S(=O)(=O)N2CCc3nn(CC4CC4)c(=O)n3CC2)c1	none
Cc1cccnc1C(=O)N1C[C@@H](CO)[C@H](c2nc(C3CC3)no2)C1	none
CNC(=O)[C@@H]1C[C@H](Oc2ccccc2)CN1C(=O)C1(C)CCCCC1	none
COCCCNC(=O)c1ccc(Cn2c(=O)c3ccccc3n(Cc3ccc(Cl)cc3)c2=O)cc1	none
COc1ccc(OC)c(NC(=O)c2cccn2-c2nnc(N3CCCCC3)s2)c1	none
CCCCN1C(=O)c2[nH]nc(-c3ccccc3O)c2C1c1ccc(C(C)(C)C)cc1 (centres undefined)	Pf Dd2 inh 2.8µM
CC(=O)NCC(=O)N1Cc2ccccc2CC2(CCCN2CC2CCNCC2)C1 (centres undefined)	none
COc1cc2c(cc1OC)C(CNC(=O)c1ccccc1C)N(C(=O)Nc1cccc(C)c1)CC2 (centres undefined)	none
O=C(NC1CCCCC1)c1ccc(Cn2c(SCc3ccccc3F)nc3cccnc32)cc1	none
CCC(O)C1CCN(Cc2cnc(S(=O)(=O)CC)n2CCc2ccccc2)CC1 (centres undefined)	none
CCOC(=O)C1=CN(CC(=O)Nc2cccc(Cl)c2C)S(=O)(=O)N=C1C	none
COCCCNc1ccc(C(=O)N2CCC(CN3CCCC3=O)CC2)cn1	none
CCCn1cc(C2CCN(S(=O)(=O)c3c(C)c(C)cc(C)c3C)CC2)c2ccccc21	Pf Dd2 inh 10µM
O=C(NCc1ccccc1)N1CCC(N2CC(OCC3CC3)C23CCOCC3)CC1 (centres undefined)	none
COc1ccc(Cl)cc1NC(=O)CSc1nc2c([nH]c3ccccc32)c(=O)n1-c1ccccc1	Pf Dd2 inh 4.5µM
Cc1ccsc1C(=O)N1CCN(c2cc(-c3ccc(Cl)cc3)[nH]n2)CC1	none
COc1ccc(CC(=O)N2CCc3cc(OC)c(OC)cc3C2COc2ccc(OC)cc2)cc1 (centres undefined)	Pf Dd2 inh 7.9µM
COc1cc(NC(=O)Cn2nc3n(c2=O)CCCC3)cc(OC)c1OC	none
COc1ccc(-c2ccccc2)cc1N1C(=O)[C@@H]2C[C@H]1CN2C(=O)C(C)(C)N	none
CN1C(=O)CC[C@]2(C(=O)NCc3cc(F)ccc3F)CCCC[C@@H]12	none
Cc1ccc(Cn2c(C3CCN(C(=O)c4ccc(C(C)(C)C)cc4)CC3)n[nH]c2=O)cc1	Pf Dd2 inh 2.5µM
